The text below walks through data of PubChem BioAssay (NCI).

Compounds without any hit were thinned out: in the full panel of roughly 83,000, 20% have a hit.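 Percent growth is the endpoint: 0 to 100 indicates growth inhibition (40 means 60% inhibition), 0 means no net growth, and negative values indicate cell death.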 Values without a mark were called inactive. Activity calls are given as the source filed them. Rule for the calls: active = growth percent below 10; inactive = the rest.

Test systems include SR leukemia; RPMI-8226 leukemia; OVCAR-8 ovarian; OVCAR-5 ovarian; OVCAR-4 ovarian; SK-OV-3 ovarian; IGROV1 ovarian; OVCAR-3 ovarian; HS 578T breast; NCI/ADR-RES ovarian; T-47D breast; BT-549 breast; MDA-MB-435 melanoma; SW-620 colon; MCF7 breast; HCT-116 colon; HCC-2998 colon; KM12 colon; MDA-MB-468 breast.
Common to all, as to experiment: NCI-60 one-dose screen, 48 h (100 = growth as untreated, 0 = no growth, -100 = all killed)
Holding throughout (conditions): 10 µM unless noted

For `O=C(c1ccccc1)C(c1c[nH]c2ccccc12)c1c[nH]c2ccccc12`, the growth with SR leukemia is 7.54% (active); in the assay on RPMI-8226 leukemia, 20.6%; in the assay with OVCAR-8 ovarian, 64.4%; with OVCAR-5 ovarian, 76.6%; in the assay on OVCAR-4 ovarian, 51.5%; in the assay with SK-OV-3 ovarian, 94.2%. Besides, the growth is 56% with IGROV1 ovarian; 57.9% in the assay on OVCAR-3 ovarian; 61% with HS 578T breast; 47.4% in the assay on NCI/ADR-RES ovarian; 58% in the assay on T-47D breast; 14% in the assay with BT-549 breast. Besides, the growth in the assay on MDA-MB-435 melanoma was 36.8%; with SW-620 colon, 4.95% (active); in the assay with MCF7 breast, 16.4%; in the assay on HCT-116 colon, 20.2%; with HCC-2998 colon it was 83.8%; in the assay with KM12 colon it was 51.3%. In addition, the growth in the assay on MDA-MB-468 breast is 57.8%.
As for `CCOC(=O)C1=C(N)N(c2ccccc2)C2=C(C(=O)CC(C)(C)C2)C1c1ccccc1Cl` (stereo not drawn), the growth in the assay with SR leukemia is 32.5%; in the assay with RPMI-8226 leukemia, 22.5%; in the assay with OVCAR-8 ovarian, 83.6%; in the assay with OVCAR-5 ovarian, 86.8%; in the assay on OVCAR-4 ovarian it was 74.6%; in the assay with SK-OV-3 ovarian, 90.1%. The growth in the assay with IGROV1 ovarian was 92%; with OVCAR-3 ovarian it was 62.7%; in the assay on HS 578T breast, 93.4%; with NCI/ADR-RES ovarian, 74%; in the assay with T-47D breast, 52%; in the assay on BT-549 breast, 78.6%. For the same compound, the growth in the assay with MDA-MB-435 melanoma is 73.1%; in the assay on SW-620 colon it was 74.6%; in the assay with MCF7 breast, 56.5%; with HCT-116 colon, 41.3%; in the assay on HCC-2998 colon, 85.6%; in the assay with KM12 colon it was 58.4%. For the same compound, the growth in the assay on MDA-MB-468 breast is 50.2%.
For `CC1(C)CC[C@]2(C(=O)O)CC[C@]3(C)C(=CCC4[C@@]5(C)C[C@@H](O)[C@@H]6OC(c7ccccc7Br)OC[C@@]6(C)C5CC[C@]43C)C2C1` (stereo partly drawn), the growth in the assay with SR leukemia was 12.5%; in the assay on RPMI-8226 leukemia, 8.21% (active); in the assay with OVCAR-8 ovarian it was 14.7%; in the assay with OVCAR-5 ovarian, 36%; with OVCAR-4 ovarian, 33.1%; in the assay with SK-OV-3 ovarian, 40.2%. The growth in the assay with IGROV1 ovarian is 35%; in the assay with OVCAR-3 ovarian, 9.3% (active); with HS 578T breast, 31.9%; in the assay on NCI/ADR-RES ovarian, 11.5%; in the assay with T-47D breast it was 20.4%; in the assay on BT-549 breast, 13.5%. The growth in the assay on MDA-MB-435 melanoma is 28%; with SW-620 colon it was 19.5%; in the assay with MCF7 breast, 7.28% (active); in the assay with HCT-116 colon, 6.88% (active); in the assay on HCC-2998 colon, 18.8%; in the assay on KM12 colon it was 16.9%. Moreover, in the assay with MDA-MB-468 breast, the growth was 18.4%.
Regarding `O=c1onc(-c2cc3ccccc3nc2Cl)n1-c1cccc2ccccc12`, the growth is 16.8% in the assay on SR leukemia; 40.6% in the assay on RPMI-8226 leukemia; 51.4% in the assay on OVCAR-8 ovarian; 94.8% in the assay with OVCAR-5 ovarian; 38.6% in the assay with OVCAR-4 ovarian; 34.4% in the assay with SK-OV-3 ovarian. Moreover, the growth in the assay on IGROV1 ovarian was 61.8%; with OVCAR-3 ovarian, 64%; with HS 578T breast, 30%; with NCI/ADR-RES ovarian it was 15.2%; with T-47D breast, 3.09% (active); in the assay on BT-549 breast it was 28.5%. The growth with MDA-MB-435 melanoma is -11.8% (active); in the assay on SW-620 colon, 29.7%; in the assay with MCF7 breast, 21.4%; in the assay with HCT-116 colon, 40.2%; in the assay on HCC-2998 colon, 71.1%; in the assay on KM12 colon it was 44.2%. Also, the growth in the assay with MDA-MB-468 breast was -25.2% (active).
Take `O=C1NC(=O)/C(=C/c2ccccc2OCc2cc3ccccc3nc2Cl)S1`: the growth was 105% with SR leukemia; 93.7% in the assay with RPMI-8226 leukemia; 68.4% with OVCAR-8 ovarian; 112% with OVCAR-5 ovarian; 88.2% in the assay on OVCAR-4 ovarian; 81.7% in the assay on SK-OV-3 ovarian. The growth is 91.5% with IGROV1 ovarian; 71.7% in the assay on OVCAR-3 ovarian; 28.8% in the assay on HS 578T breast; 87.6% in the assay on NCI/ADR-RES ovarian; 75.3% with T-47D breast; 78.7% with BT-549 breast. The growth was 101% in the assay on MDA-MB-435 melanoma; 109% with SW-620 colon; 74.3% in the assay on MCF7 breast; 108% with HCT-116 colon; 114% in the assay on HCC-2998 colon; 85.2% with KM12 colon. In the assay on MDA-MB-468 breast, the growth was 80.6%.
As to `Cn1cc(-c2cc(N)n3nc(-c4cn(C)c5ccc(Cl)cc45)cc3n2)c2ccccc21`, the growth was 99.7% in the assay on SR leukemia; 109% in the assay with RPMI-8226 leukemia; 104% in the assay on OVCAR-8 ovarian; 108% in the assay with OVCAR-5 ovarian; 111% in the assay on OVCAR-4 ovarian; 105% with SK-OV-3 ovarian. Moreover, the growth was 111% in the assay with IGROV1 ovarian; 122% in the assay with OVCAR-3 ovarian; 113% in the assay on HS 578T breast; 105% with NCI/ADR-RES ovarian; 101% with T-47D breast; 118% with BT-549 breast. Also, the growth with MDA-MB-435 melanoma is 101%; in the assay on SW-620 colon it was 114%; with MCF7 breast, 98.8%; in the assay with HCT-116 colon, 104%; in the assay on HCC-2998 colon, 105%; in the assay on KM12 colon it was 109%. Further, in the assay with MDA-MB-468 breast, the growth was 96.4%.
On to `COc1cc(C2CC(c3ccc(S(=O)(=O)NCCNc4nc(Nc5ccc(F)cc5)nc(N(C)C)n4)cc3)=Nc3c(N)nc(N)nc3N2)cc(OC)c1OC` (stereo not drawn), for which the growth was 36.1% in the assay on SR leukemia; 24.8% in the assay with RPMI-8226 leukemia; 93.1% with OVCAR-8 ovarian; 98.4% in the assay with OVCAR-5 ovarian; 85.6% in the assay with OVCAR-4 ovarian; 110% in the assay on SK-OV-3 ovarian. Besides, the growth is 81.7% in the assay with IGROV1 ovarian; 93.6% with OVCAR-3 ovarian; 76.5% with HS 578T breast; 95.6% with NCI/ADR-RES ovarian; 56.2% with T-47D breast; 62.8% in the assay with BT-549 breast. Also, the growth is 87.1% with MDA-MB-435 melanoma; 96.3% with SW-620 colon; 51.1% with MCF7 breast; 82.6% in the assay with HCT-116 colon; 87.5% in the assay with HCC-2998 colon; 95.5% in the assay on KM12 colon. Further, the growth with MDA-MB-468 breast is 0.318% (active).
